# Assay results reported in paper PMC11006913.
# Experiments:
# Experiment in all cases: PBM; 200 nM protein, PBS
# Conditions in all cases: dsDNA, one strand shown
# [1] = molecular target: HOXA4 (Homo sapiens, UniProt Q00056 201-287, W262R)
# [2] = molecular target: HOXA4 (Homo sapiens, UniProt Q00056 201-287, R217L)
# [3] = molecular target: HOXA4 (Homo sapiens, UniProt Q00056 201-287)
# [4] = molecular target: HOXA4 (Homo sapiens, UniProt Q00056 201-287, W262F)
# [5] = molecular target: HOXD13 (Homo sapiens, UniProt P35453 263-343)
# Chain of HOXD13 (P35453 263-343): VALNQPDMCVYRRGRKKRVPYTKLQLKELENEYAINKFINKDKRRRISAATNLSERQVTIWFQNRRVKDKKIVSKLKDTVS
# [6] = molecular target: HOXC9 (Homo sapiens, UniProt P31274 178-260, K195R)
# Chain of HOXC9 (Homo sapiens, UniProt P31274 178-260, K195R) (P31274 178-260 K195R): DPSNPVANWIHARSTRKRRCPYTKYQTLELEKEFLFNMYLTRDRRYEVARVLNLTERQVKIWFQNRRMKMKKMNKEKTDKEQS
# [7] = molecular target: HOXC10 (Homo sapiens, UniProt Q9NYD6 254-340)
# Chain of HOXC10 (Homo sapiens, UniProt Q9NYD6 254-340) (Q9NYD6 254-340): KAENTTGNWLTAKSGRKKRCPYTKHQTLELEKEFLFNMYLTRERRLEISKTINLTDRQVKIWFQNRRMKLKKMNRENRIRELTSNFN
# [8] = molecular target: HOXC9 (Homo sapiens, UniProt P31274 178-260)
# Chain of HOXC9 (Homo sapiens, UniProt P31274 178-260) (P31274 178-260): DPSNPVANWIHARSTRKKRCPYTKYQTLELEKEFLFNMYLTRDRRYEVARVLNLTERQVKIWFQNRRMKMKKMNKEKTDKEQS
# [9] = molecular target: HOXC9 (Homo sapiens, UniProt P31274 178-260, R193K)
# Chain of HOXC9 (Homo sapiens, UniProt P31274 178-260, R193K) (P31274 178-260 R193K): as the sequence (P31274 178-260) above, with R16K counted along it
# [10] = molecular target: HOXC10 (Homo sapiens, UniProt Q9NYD6 254-340, K271E)
# Chain of HOXC10 (Homo sapiens, UniProt Q9NYD6 254-340, K271E) (Q9NYD6 254-340 K271E): as the sequence (Q9NYD6 254-340) above, with K18E counted along it
# [11] = molecular target: HOXC9 (Homo sapiens, UniProt P31274 178-260, R222W)
# Chain of HOXC9 (Homo sapiens, UniProt P31274 178-260, R222W) (P31274 178-260 R222W): as the sequence (P31274 178-260) above, with R45W counted along it
# Chain of HOXA4 (Homo sapiens, UniProt Q00056 201-287) (Q00056 201-287): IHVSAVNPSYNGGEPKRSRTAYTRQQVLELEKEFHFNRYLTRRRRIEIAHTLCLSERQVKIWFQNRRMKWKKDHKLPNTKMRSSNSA
# Chain of HOXA4 (Homo sapiens, UniProt Q00056 201-287, W262R) (Q00056 201-287 W262R): as the sequence (Q00056 201-287) above, with W62R counted along it
# Chain of HOXA4 (Homo sapiens, UniProt Q00056 201-287, R217L) (Q00056 201-287 R217L): as the sequence (Q00056 201-287) above, with R17L counted along it
# Chain of HOXA4 (Homo sapiens, UniProt Q00056 201-287, W262F) (Q00056 201-287 W262F): as the sequence (Q00056 201-287) above, with W62F counted along it
sequence,measurement,setting,value
CCACGCCC,binding signal,[1],"9.84 upbm affinity estimate (log intensity, higher = more binding, comparable within an allelic series)"
same,binding signal,[2],"9.85 upbm affinity estimate (log intensity, higher = more binding, comparable within an allelic series)"
same,binding signal,[3],"9.64 upbm affinity estimate (log intensity, higher = more binding, comparable within an allelic series)"
same,binding signal,[4],"9.99 upbm affinity estimate (log intensity, higher = more binding, comparable within an allelic series)"
ACCTGCCG,binding signal,[1],"9.93 upbm affinity estimate (log intensity, higher = more binding, comparable within an allelic series)"
same,binding signal,[2],"9.82 upbm affinity estimate (log intensity, higher = more binding, comparable within an allelic series)"
same,binding signal,[3],"9.98 upbm affinity estimate (log intensity, higher = more binding, comparable within an allelic series)"
same,binding signal,[4],"9.88 upbm affinity estimate (log intensity, higher = more binding, comparable within an allelic series)"
GAGTAATA,binding signal,[1],"10.3 upbm affinity estimate (log intensity, higher = more binding, comparable within an allelic series)"
same,binding signal,[5],"10.9 upbm affinity estimate (log intensity, higher = more binding, comparable within an allelic series)"
same,binding signal,[3],"11.7 upbm affinity estimate (log intensity, higher = more binding, comparable within an allelic series)"
CAGGGGGA,binding signal,[1],"9.68 upbm affinity estimate (log intensity, higher = more binding, comparable within an allelic series)"
same,binding signal,[2],"9.64 upbm affinity estimate (log intensity, higher = more binding, comparable within an allelic series)"
same,binding signal,[3],"9.87 upbm affinity estimate (log intensity, higher = more binding, comparable within an allelic series)"
same,binding signal,[4],"9.7 upbm affinity estimate (log intensity, higher = more binding, comparable within an allelic series)"
AACGAATT,binding signal,[1],"10.3 upbm affinity estimate (log intensity, higher = more binding, comparable within an allelic series)"
same,binding signal,[3],"11.6 upbm affinity estimate (log intensity, higher = more binding, comparable within an allelic series)"
AGGAGTCC,binding signal,[1],"9.98 upbm affinity estimate (log intensity, higher = more binding, comparable within an allelic series)"
same,binding signal,[2],"9.79 upbm affinity estimate (log intensity, higher = more binding, comparable within an allelic series)"
same,binding signal,[3],"9.77 upbm affinity estimate (log intensity, higher = more binding, comparable within an allelic series)"
same,binding signal,[4],"9.94 upbm affinity estimate (log intensity, higher = more binding, comparable within an allelic series)"
GACCCCCC,binding signal,[1],"9.49 upbm affinity estimate (log intensity, higher = more binding, comparable within an allelic series)"
same,binding signal,[2],"9.56 upbm affinity estimate (log intensity, higher = more binding, comparable within an allelic series)"
same,binding signal,[3],"9.7 upbm affinity estimate (log intensity, higher = more binding, comparable within an allelic series)"
same,binding signal,[4],"9.59 upbm affinity estimate (log intensity, higher = more binding, comparable within an allelic series)"
ACCCTAGG,binding signal,[1],"9.88 upbm affinity estimate (log intensity, higher = more binding, comparable within an allelic series)"
same,binding signal,[2],"9.89 upbm affinity estimate (log intensity, higher = more binding, comparable within an allelic series)"
same,binding signal,[3],"9.97 upbm affinity estimate (log intensity, higher = more binding, comparable within an allelic series)"
same,binding signal,[4],"9.92 upbm affinity estimate (log intensity, higher = more binding, comparable within an allelic series)"
ACGTTAAT,binding signal,[1],"10.6 upbm affinity estimate (log intensity, higher = more binding, comparable within an allelic series)"
same,binding signal,[2],"11.6 upbm affinity estimate (log intensity, higher = more binding, comparable within an allelic series)"
same,binding signal,[3],"12.9 upbm affinity estimate (log intensity, higher = more binding, comparable within an allelic series)"
same,binding signal,[4],"11 upbm affinity estimate (log intensity, higher = more binding, comparable within an allelic series)"
ACGTTTAG,binding signal,[1],"10.2 upbm affinity estimate (log intensity, higher = more binding, comparable within an allelic series)"
same,binding signal,[3],"11 upbm affinity estimate (log intensity, higher = more binding, comparable within an allelic series)"
CAGACCTC,binding signal,[1],"9.86 upbm affinity estimate (log intensity, higher = more binding, comparable within an allelic series)"
same,binding signal,[2],"9.83 upbm affinity estimate (log intensity, higher = more binding, comparable within an allelic series)"
same,binding signal,[3],"9.81 upbm affinity estimate (log intensity, higher = more binding, comparable within an allelic series)"
same,binding signal,[4],"9.9 upbm affinity estimate (log intensity, higher = more binding, comparable within an allelic series)"
TAAAATTA,binding signal,[1],"10.3 upbm affinity estimate (log intensity, higher = more binding, comparable within an allelic series)"
same,binding signal,[3],"12.2 upbm affinity estimate (log intensity, higher = more binding, comparable within an allelic series)"
GGCGAGCC,binding signal,[1],"9.78 upbm affinity estimate (log intensity, higher = more binding, comparable within an allelic series)"
same,binding signal,[2],"9.59 upbm affinity estimate (log intensity, higher = more binding, comparable within an allelic series)"
same,binding signal,[3],"9.66 upbm affinity estimate (log intensity, higher = more binding, comparable within an allelic series)"
same,binding signal,[4],"9.76 upbm affinity estimate (log intensity, higher = more binding, comparable within an allelic series)"
TGATGACA,binding signal,[1],"10.2 upbm affinity estimate (log intensity, higher = more binding, comparable within an allelic series)"
same,binding signal,[3],"11.8 upbm affinity estimate (log intensity, higher = more binding, comparable within an allelic series)"
AATTGTTC,binding signal,[1],"10.4 upbm affinity estimate (log intensity, higher = more binding, comparable within an allelic series)"
same,binding signal,[3],"11.9 upbm affinity estimate (log intensity, higher = more binding, comparable within an allelic series)"
CCAGCGGG,binding signal,[1],"9.83 upbm affinity estimate (log intensity, higher = more binding, comparable within an allelic series)"
same,binding signal,[2],"9.65 upbm affinity estimate (log intensity, higher = more binding, comparable within an allelic series)"
same,binding signal,[3],"9.72 upbm affinity estimate (log intensity, higher = more binding, comparable within an allelic series)"
same,binding signal,[4],"9.76 upbm affinity estimate (log intensity, higher = more binding, comparable within an allelic series)"
CCTGCTCC,binding signal,[1],"9.98 upbm affinity estimate (log intensity, higher = more binding, comparable within an allelic series)"
same,binding signal,[2],"9.88 upbm affinity estimate (log intensity, higher = more binding, comparable within an allelic series)"
same,binding signal,[3],"9.83 upbm affinity estimate (log intensity, higher = more binding, comparable within an allelic series)"
same,binding signal,[4],"9.97 upbm affinity estimate (log intensity, higher = more binding, comparable within an allelic series)"
CACACCGG,binding signal,[1],"9.76 upbm affinity estimate (log intensity, higher = more binding, comparable within an allelic series)"
same,binding signal,[2],"9.68 upbm affinity estimate (log intensity, higher = more binding, comparable within an allelic series)"
same,binding signal,[3],"9.76 upbm affinity estimate (log intensity, higher = more binding, comparable within an allelic series)"
same,binding signal,[4],"9.81 upbm affinity estimate (log intensity, higher = more binding, comparable within an allelic series)"
CACGGTGC,binding signal,[1],"9.98 upbm affinity estimate (log intensity, higher = more binding, comparable within an allelic series)"
same,binding signal,[2],"9.8 upbm affinity estimate (log intensity, higher = more binding, comparable within an allelic series)"
same,binding signal,[3],"9.75 upbm affinity estimate (log intensity, higher = more binding, comparable within an allelic series)"
same,binding signal,[4],"9.86 upbm affinity estimate (log intensity, higher = more binding, comparable within an allelic series)"
CCTCCAGC,binding signal,[1],"9.79 upbm affinity estimate (log intensity, higher = more binding, comparable within an allelic series)"
same,binding signal,[2],"9.82 upbm affinity estimate (log intensity, higher = more binding, comparable within an allelic series)"
same,binding signal,[3],"9.83 upbm affinity estimate (log intensity, higher = more binding, comparable within an allelic series)"
same,binding signal,[4],"9.76 upbm affinity estimate (log intensity, higher = more binding, comparable within an allelic series)"
GTAAATAC,binding signal,[1],"10.3 upbm affinity estimate (log intensity, higher = more binding, comparable within an allelic series)"
same,binding signal,[3],"11.3 upbm affinity estimate (log intensity, higher = more binding, comparable within an allelic series)"
CATGATTA,binding signal,[1],"10.4 upbm affinity estimate (log intensity, higher = more binding, comparable within an allelic series)"
same,binding signal,[2],"11.4 upbm affinity estimate (log intensity, higher = more binding, comparable within an allelic series)"
same,binding signal,[3],"12.6 upbm affinity estimate (log intensity, higher = more binding, comparable within an allelic series)"
same,binding signal,[4],"10.8 upbm affinity estimate (log intensity, higher = more binding, comparable within an allelic series)"
GGACTCCC,binding signal,[1],"9.88 upbm affinity estimate (log intensity, higher = more binding, comparable within an allelic series)"
same,binding signal,[2],"9.72 upbm affinity estimate (log intensity, higher = more binding, comparable within an allelic series)"
same,binding signal,[3],"9.84 upbm affinity estimate (log intensity, higher = more binding, comparable within an allelic series)"
same,binding signal,[4],"9.79 upbm affinity estimate (log intensity, higher = more binding, comparable within an allelic series)"
CCTCGTCC,binding signal,[1],"9.94 upbm affinity estimate (log intensity, higher = more binding, comparable within an allelic series)"
same,binding signal,[2],"9.95 upbm affinity estimate (log intensity, higher = more binding, comparable within an allelic series)"
same,binding signal,[3],"9.86 upbm affinity estimate (log intensity, higher = more binding, comparable within an allelic series)"
same,binding signal,[4],"9.98 upbm affinity estimate (log intensity, higher = more binding, comparable within an allelic series)"
CCTGGGCG,binding signal,[1],"9.75 upbm affinity estimate (log intensity, higher = more binding, comparable within an allelic series)"
same,binding signal,[2],"9.75 upbm affinity estimate (log intensity, higher = more binding, comparable within an allelic series)"
same,binding signal,[3],"9.75 upbm affinity estimate (log intensity, higher = more binding, comparable within an allelic series)"
same,binding signal,[4],"9.8 upbm affinity estimate (log intensity, higher = more binding, comparable within an allelic series)"
AGCTCCCC,binding signal,[1],"9.71 upbm affinity estimate (log intensity, higher = more binding, comparable within an allelic series)"
same,binding signal,[2],"9.69 upbm affinity estimate (log intensity, higher = more binding, comparable within an allelic series)"
same,binding signal,[3],"9.78 upbm affinity estimate (log intensity, higher = more binding, comparable within an allelic series)"
same,binding signal,[4],"9.81 upbm affinity estimate (log intensity, higher = more binding, comparable within an allelic series)"
CCCTCCAG,binding signal,[6],"9.59 upbm affinity estimate (log intensity, higher = more binding, comparable within an allelic series)"
same,binding signal,[7],"10.1 upbm affinity estimate (log intensity, higher = more binding, comparable within an allelic series)"
same,binding signal,[8],"9.64 upbm affinity estimate (log intensity, higher = more binding, comparable within an allelic series)"
same,binding signal,[9],"9.54 upbm affinity estimate (log intensity, higher = more binding, comparable within an allelic series)"
same,binding signal,[10],"10.1 upbm affinity estimate (log intensity, higher = more binding, comparable within an allelic series)"
same,binding signal,[11],"9.74 upbm affinity estimate (log intensity, higher = more binding, comparable within an allelic series)"
